Data on 18 molecules can be found in PubChem BioAssay (NCI).

Compounds without any hit were thinned out: in the full panel of roughly 79,000, 15% have a hit. A number with no mark means an inactive call. The source made the active and inactive calls. No stated cut-off is given here; in the data, active means growth inhibition above about 70%; inactive means the rest.

The experiment can be described thus: NCI Yeast Anticancer Drug Screen. Data for the bub3 strain (AID 167). To be noted: S. cerevisiae bub3 mutant strain, at 50.0 µM, stronger effect = higher value. A digest of the protocol:
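Readout: yeast growth inhibition, expressed relative to vehicle-only wells. The test organism is a mutant strain from a panel with lesions in DNA repair or checkpoint genes.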
In the case of `O=[N+]([O-])C(CO)CCCC(CO)[N+](=O)[O-]` (stereo not drawn), the growth inhibition is -20.4%.

For `CN1CCC[N+](C)=C1c1ccc(N(C)C)cc1`, the growth inhibition was -10.1%.

On to `COP1(=S)OCC2OC(n3cc(C)c(=O)[nH]c3=O)CC2O1` (stereo not drawn), for which the growth inhibition was 23.1%.

Consider `CN(c1ccccc1)c1nc(=[N+]2CCCC2)ss1`, for which the growth inhibition is 7.75%.

With `NC(Cc1ccccc1)c1nn[nH]n1` (stereo not drawn), the growth inhibition is -17.4%.

On to `O=C1NC(=O)C2(c3ccccc3)CCN1C2=O` (stereo not drawn), for which the growth inhibition is -12.2%.

Consider `Cc1cc(C)c(CCN(C)C)c(C)c1C`, for which the growth inhibition is 1%.

With `O=C1N=NC(Cl)c2ccccc21` (stereo not drawn), the growth inhibition was -17.9%.

Regarding `CN(C)c1ccc(C=O)cc1.[C-]#[O+].[C-]#[O+].[C-]#[O+].[Cr]`, the growth inhibition was -18.4%.

Consider `CC12CC/C(=N/NC(=O)Cc3c[nH]c4ccccc34)C=C1CCC1C2CCC2(C)C(OC(=O)c3ccccc3)CCC12` (stereo not drawn), for which the growth inhibition was 3.3%.

As for `COc1cccc(C2CC(=O)c3cccn32)c1` (stereo not drawn), the growth inhibition is -5.25%.

Take `COc1cc(CC(N)c2ccccc2)ccc1O` (stereo not drawn): the growth inhibition was 2.1%.

`CCCCC1(CCSC(=S)OCC)C(=O)NC(=O)NC1=O`: the growth inhibition is -2.7%.

As to `CC(=O)Oc1ccc(CCN(C)C2CC3CCC2(C)C3(C)C)cc1OC(C)=O` (stereo not drawn), the growth inhibition is 6.1%.

As for `O=[N+]([O-])c1cccc(C(Cl)Cl)c1`, the growth inhibition is 12.1%.

As to `CCOP(=S)(NCCCOC)OCC`, the growth inhibition was 22.6%.

Take `CCOC(OC1=C(C#N)CCCC1)C(C)[Se]c1ccccc1` (stereo not drawn): the growth inhibition is 50.4%.

Consider `FC(F)(F)[S-].FC(F)(F)[S-].[C-]#[O+].[C-]#[O+].[C-]#[O+].[C-]#[O+].[C-]#[O+].[C-]#[O+].[C-]#[O+].[C-]#[O+].[Mn].[Mn]`, for which the growth inhibition was 99% (active).
